Each structure is given as a SMILES string. “And” between values parts separate entries of the source, which are not always exact repeats. Equal values may be shown once. Inconclusive results are not listed. Some structures have more than one record in an assay (separate samples or runs), and their calls can disagree. The source made the active and inactive calls. How the source made its calls: active means hit-call score of the fitted dose curve at least 0.9, where 1 is the maximum; inconclusive means response in the unintended direction; inactive means score below 0.9.

Assay [1] has as its target rat Neonicotinoid receptor (NNR), Chrna7 (gene 25302) (UniProt Q05941). Put plainly: NVS_LGIC_rNNR_BungSens: NovaScreen (NVS) Ligand-Gated Ion Channel Assay for rat Neonicotinoid receptor (NNR) (AID 2283315). An outline of the steps:
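Rat cortical membrane preparation incubated 2.5 h with tritiated or iodinated radioligand and test chemical. Bound radioactivity was filtered and counted by scintillation, and displacement was analysed against DMSO.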

The target of assay [2] is bovine Gamma-Aminobutyric Acid Type A Receptor BDZ, alpha 5 site (GABARa5), GABRA5 (gene 523515) (UniProt Q08E50). Put plainly: NVS_LGIC_bGABARa5: NovaScreen (NVS) Ligand-Gated Ion Channel Assay for bovine Gamma-Aminobutyric Acid Type A Receptor BDZ, alpha 5 site (GABARa5) (AID 2283323). An outline of the steps: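 Tested first in duplicate at a single 25 uM, with hits re-run in concentration series to a 50 uM maximum. Bovine hippocampal membranes; specific radioligand displacement measured by filter scintillation counting 1 hr post-dose.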

Assay [3] has as its target human Opioid Receptor Mu (Opiate Mu), OPRM1 (gene 4988) (UniProt P35372). Nature of the assay: NVS_GPCR_hOpiate_mu: NovaScreen (NVS) G Protein-Coupled Receptor Assay for human Opioid Receptor Mu (Opiate Mu) (AID 2283290).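 Further: hits lower bound tracer signal versus DMSO meaning displacement of the ligand.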 An outline of the steps: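 CHO-derived receptor protein, cell-free; radioligand displacement, filtration + scintillation counting, read at 2.5 h. DMSO = negative control/baseline. Primary: 25 uM single conc, duplicate; secondary: concentration series.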

In assay [4] the target is guinea pig Serotonin, 5-Hydroxytryptamine Receptor 4 (5HT4), HTR4 (gene 100135548) (UniProt O70528). Nature of the assay: NVS_GPCR_g5HT4: NovaScreen (NVS) G Protein-Coupled Receptor Assay for guinea pig Serotonin, 5-Hydroxytryptamine Receptor 4 (5HT4) (AID 2283294). In outline:
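Compounds first screened in duplicate at 25 uM, actives followed up in concentration series. Binding measured as displacement of specific radioligand from guinea pig striatal membranes, 1 h, filter-based scintillation read-out versus DMSO baseline.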

The target in assay [5] is rat Opioid Receptor, Non-selective Sodium (Na+) Binding, Oprm1 (gene 25601) (UniProt P33535). Nature of the assay: NVS_GPCR_rOpiate_NonSelectiveNa: NovaScreen (NVS) G Protein-Coupled Receptor Assay for rat Opioid Receptor, Non-selective Sodium (Na+) Binding (AID 2283311). An outline of the steps:
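Filtration radioligand binding on rat forebrain membrane preparations, read 1.5 h after dosing. Single-concentration 25 µM primary screen in duplicate, followed by singleton concentration series to 50 µM max for actives; DMSO baseline.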

The target of assay [6] is rat Vasopressin 1 Receptor (V1), Avpr1a (gene 25107) (UniProt P30560). Nature of the assay: NVS_GPCR_rV1: NovaScreen (NVS) G Protein-Coupled Receptor Assay for rat Vasopressin 1 Receptor (V1) (AID 2283316). An outline of the steps:
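Concentration-response up to 50 uM for chemicals passing a threshold such as 30% inhibition in an initial duplicate 25 uM screen. Displacement of radioligand from rat liver membranes measured after 1.5 h by filtration and scintillation.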

The target of assay [7] is rat Opioid Receptor, Non-selective Binding, Oprm1 (gene 25601) (UniProt P33535). Put plainly: NVS_GPCR_rOpiate_NonSelective: NovaScreen (NVS) G Protein-Coupled Receptor Assay for rat Opioid Receptor, Non-selective Binding (AID 2283318). In outline: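 Filter-based radioligand displacement using rat forebrain membrane preparations, measured 1.5 h post-dosing. Single-concentration duplicate screen at 25 uM, follow-up in concentration series; activity taken as signal loss relative to DMSO.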
Sequence of rat Opioid Receptor, Non-selective Binding, Oprm1 (gene 25601) (P33535 whole entry, looked up): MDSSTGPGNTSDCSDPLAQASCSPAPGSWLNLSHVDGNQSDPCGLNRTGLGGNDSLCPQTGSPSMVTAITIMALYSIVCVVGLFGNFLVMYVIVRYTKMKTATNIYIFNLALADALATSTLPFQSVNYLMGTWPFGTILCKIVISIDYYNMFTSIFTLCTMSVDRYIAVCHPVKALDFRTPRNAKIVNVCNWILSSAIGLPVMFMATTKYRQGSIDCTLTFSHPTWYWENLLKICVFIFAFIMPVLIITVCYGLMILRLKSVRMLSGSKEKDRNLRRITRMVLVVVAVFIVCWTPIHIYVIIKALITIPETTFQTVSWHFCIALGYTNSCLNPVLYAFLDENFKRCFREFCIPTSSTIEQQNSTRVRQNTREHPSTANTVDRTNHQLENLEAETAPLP

The target in assay [8] is Sodium channel protein type 1 subunit alpha (Rattus norvegicus) (UniProt P04774). Nature of the assay: NVS_IC_rNaCh_site2: NovaScreen (NVS) Ion Channel Assay for rat Sodium Channel, Site 2 (NaCh) (AID 2283322).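 Further: hit means loss of radioligand binding signal relative to DMSO so AC50 marks displacement.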 In outline: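 Initial duplicate single-point testing at 25 uM, followed by concentration-response runs for actives. Binding of radioligand to rat forebrain membranes quantified after 1 h via filter-based radiodetection.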

The test system of assay [9] is rabbit Platelet Activating Factor Receptor (PAF), gene 100354046. Nature of the assay: NVS_GPCR_rabPAF: NovaScreen (NVS) G Protein-Coupled Receptor Assay for rabbit Platelet Activating Factor Receptor (PAF) (AID 2283287). An outline of the steps: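 Rabbit platelet membrane preparation; radioligand displacement read by filter-based scintillation counting 1 h after dosing, loss of signal versus DMSO. Primary screen in duplicate at 25 uM, actives followed up in concentration series.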

The target in assay [10] is guinea pig Bradykinin Receptor B2 (BK2), BDKRB2 (gene 100135486) (UniProt O70526). Nature of the assay: NVS_GPCR_gBK2: NovaScreen (NVS) G Protein-Coupled Receptor Assay for guinea pig Bradykinin Receptor B2 (BK2) (AID 2283292). An outline of the steps:
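Guinea pig ileum membrane preparation incubated 1 h with radioligand and test chemical; bound counts measured after filtration. Primary duplicate screening at 25 uM, then singleton concentration series with a 50 uM top dose; DMSO as baseline.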

The target in assay [11] is rat Adrenergic Receptor, Beta (Adrb), Non-selective Binding, Adrb1 (gene 24925) (UniProt P18090). Put plainly: NVS_GPCR_rAdrb_NonSelective: NovaScreen (NVS) G Protein-Coupled Receptor Assay for rat Adrenergic Receptor, Beta (Adrb), Non-selective Binding (AID 2283298). An outline of the steps:
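Rat cortical membranes incubated 1 h with beta-adrenergic radioligand and test chemical; bound ligand measured by filtration and scintillation counting. Screen at 25 uM duplicate, then concentration series with 50 uM maximum; loss of signal versus DMSO.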

Assay [12] deals with rat Serotonin, 5-Hydroxytryptamine Receptor 1 (5HT1), Non-Selective Binding, Htr1a (gene 24473) (UniProt P19327). Put plainly: NVS_GPCR_r5HT1_NonSelective: NovaScreen (NVS) G Protein-Coupled Receptor Assay for rat Serotonin, 5-Hydroxytryptamine Receptor 1 (5HT1), Non-Selective Binding (AID 2283286). In outline: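 Binding of a radioligand to rat cortex membranes is read by filtration and scintillation counting after 1 h. Compounds were screened at 25 uM in duplicate. Actives were then titrated to a top of 50 uM. DMSO is the baseline.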

Assay [13] deals with rat Adrenergic, Alpha 1, Non-selective Receptor (Adra1), Adra1a (gene 29412) (UniProt P43140). Put plainly: NVS_GPCR_rAdra1_NonSelective: NovaScreen (NVS) G Protein-Coupled Receptor Assay for rat Adrenergic, Alpha 1, Non-selective Receptor (Adra1) (AID 2283289). In outline: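 Chemicals first screened in duplicate at 25 uM, then actives tested in concentration series up to 50 uM. Binding measured as displacement of radioligand from rat forebrain membrane receptors, 1 h, filtration with scintillation readout; DMSO baseline.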

Assay [14] has as its target rat Serotonin, 5-Hydroxytryptamine Receptor (5HT), Non-Selective Binding, Htr1a (gene 24473) (UniProt P19327). Put plainly: NVS_GPCR_r5HT_NonSelective: NovaScreen (NVS) G Protein-Coupled Receptor Assay for rat Serotonin, 5-Hydroxytryptamine Receptor (5HT), Non-Selective Binding (AID 2283295). An outline of the steps: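 Rat cortex membrane preparation incubated 1 h with radioligand and test chemical; bound radioactivity counted after filtration. Screening began in duplicate at 25 uM with concentration-series follow-up; fitting relative to DMSO.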

For assay [15], the target named is rat Adrenergic, Alpha 1A Receptor (Adra1A), Adra1a (gene 29412) (UniProt P43140). Put plainly: NVS_GPCR_rAdra1A: NovaScreen (NVS) G Protein-Coupled Receptor Assay for rat Adrenergic, Alpha 1A Receptor (Adra1A) (AID 2283296). An outline of the steps:
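Filter radiodetection after 1 h competitive binding on CEC-pretreated rat cortical membranes. Duplicate single-point screening at 25 uM; active chemicals retested across concentration series.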

The subject of assay [16] is rat Adrenergic, Alpha 1B Receptor (Adra1B), gene 24173. Put plainly: NVS_GPCR_rAdra1B: NovaScreen (NVS) G Protein-Coupled Receptor Assay for rat Adrenergic, Alpha 1B Receptor (Adra1B) (AID 2283297). In outline:
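Filter-binding radioligand competition on membranes from rat liver, read after 1 h by scintillation counting. Single-concentration duplicate screen at 25 uM, followed by concentration-response on actives, normalised to DMSO.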

Assay [17] has as its target rat Histamine Receptor (H3), Hrh3 (gene 85268) (UniProt Q9QYN8). Nature of the assay: NVS_GPCR_rH3: NovaScreen (NVS) G Protein-Coupled Receptor Assay for rat Histamine Receptor (H3) (AID 2283303). An outline of the steps:
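Filter-binding radioligand competition on rat forebrain membranes, 1 h incubation; compounds screened at 25 µM in duplicate and followed in concentration series to 50 µM, loss of bound signal vs DMSO.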

A further assay addresses Adra2b (gene 24174) (UniProt P19328). Put plainly: NVS_GPCR_rmAdra2B: NovaScreen (NVS) G Protein-Coupled Receptor Assay for hybird cells Adrenergic, Alpha 2B Receptor (Adra2B) (AID 2283306). In outline:
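Compounds screened first at 25 uM in duplicate, with actives followed up in concentration-response; specific radioligand displacement from hybrid neuroglioma/blastoma cell membrane preparations measured by filter scintillation counting after 1 h, normalized to DMSO.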

The target in assay [18] is rat Glutamate Metabotropic Receptor 5 (MGluR5), Grm5 (gene 24418) (UniProt P31424). Nature of the assay: NVS_GPCR_rmMGluR5: NovaScreen (NVS) G Protein-Coupled Receptor Assay for rat Glutamate Metabotropic Receptor 5 (MGluR5) (AID 2283307). An outline of the steps: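 Compounds first screened in duplicate at 25 uM, then in concentration series up to 50 uM if over threshold. Radioligand displacement on rat whole-brain membranes, filtration and scintillation counting after 1.5 h; binding loss relative to DMSO.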
Sequence of rat Glutamate Metabotropic Receptor 5 (MGluR5), Grm5 (gene 24418) (P31424 whole entry, looked up): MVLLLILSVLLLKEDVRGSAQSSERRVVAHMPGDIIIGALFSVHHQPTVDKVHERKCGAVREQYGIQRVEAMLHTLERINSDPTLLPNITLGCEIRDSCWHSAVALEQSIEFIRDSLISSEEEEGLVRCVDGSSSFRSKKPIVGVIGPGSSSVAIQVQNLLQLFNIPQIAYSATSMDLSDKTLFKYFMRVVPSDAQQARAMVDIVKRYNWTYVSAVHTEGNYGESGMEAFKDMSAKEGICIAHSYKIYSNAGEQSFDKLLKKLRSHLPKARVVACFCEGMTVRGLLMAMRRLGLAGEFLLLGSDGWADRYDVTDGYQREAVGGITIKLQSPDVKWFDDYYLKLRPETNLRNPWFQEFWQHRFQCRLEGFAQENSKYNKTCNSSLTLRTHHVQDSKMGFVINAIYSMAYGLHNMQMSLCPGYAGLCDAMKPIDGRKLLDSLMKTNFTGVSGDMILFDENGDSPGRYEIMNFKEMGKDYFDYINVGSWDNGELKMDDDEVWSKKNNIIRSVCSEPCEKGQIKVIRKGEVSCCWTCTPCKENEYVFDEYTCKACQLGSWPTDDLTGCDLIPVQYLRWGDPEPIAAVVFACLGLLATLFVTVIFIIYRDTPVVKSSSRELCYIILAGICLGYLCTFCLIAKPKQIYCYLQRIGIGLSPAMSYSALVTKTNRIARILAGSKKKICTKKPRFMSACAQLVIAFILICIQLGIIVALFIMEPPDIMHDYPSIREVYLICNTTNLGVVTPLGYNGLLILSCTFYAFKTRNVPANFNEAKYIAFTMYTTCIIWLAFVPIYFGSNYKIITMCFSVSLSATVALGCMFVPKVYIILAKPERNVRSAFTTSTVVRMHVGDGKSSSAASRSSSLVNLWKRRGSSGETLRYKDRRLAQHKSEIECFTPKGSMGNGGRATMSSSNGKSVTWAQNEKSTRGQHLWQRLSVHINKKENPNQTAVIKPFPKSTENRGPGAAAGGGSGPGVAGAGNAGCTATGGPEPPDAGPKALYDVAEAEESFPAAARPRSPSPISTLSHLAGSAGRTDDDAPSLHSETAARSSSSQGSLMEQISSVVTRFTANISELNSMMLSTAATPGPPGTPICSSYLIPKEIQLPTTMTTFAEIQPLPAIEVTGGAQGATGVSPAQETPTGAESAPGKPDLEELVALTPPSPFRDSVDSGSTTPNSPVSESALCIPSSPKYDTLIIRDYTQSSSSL

Assay [19] addresses rat Neurokinin-1 Receptor (NK1), Tacr1 (gene 24807) (UniProt P14600). Put plainly: NVS_GPCR_rNK1: NovaScreen (NVS) G Protein-Coupled Receptor Assay for rat Neurokinin-1 Receptor (NK1) (AID 2283309). An outline of the steps:
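Competitive radioligand binding to NK1 in rat submaxillary membranes, 1 h incubation, filtration and scintillation read-out. Compounds first screened at 25 uM in duplicate, then concentration-response for actives; signal loss relative to DMSO.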

Sequence of rat Opioid Receptor, Non-selective Sodium (Na+) Binding, Oprm1 (gene 25601) (P33535 whole entry, looked up): as the sequence (P33535 whole entry, looked up) above
Sequence of human Opioid Receptor Mu (Opiate Mu), OPRM1 (gene 4988) (P35372 whole entry, looked up): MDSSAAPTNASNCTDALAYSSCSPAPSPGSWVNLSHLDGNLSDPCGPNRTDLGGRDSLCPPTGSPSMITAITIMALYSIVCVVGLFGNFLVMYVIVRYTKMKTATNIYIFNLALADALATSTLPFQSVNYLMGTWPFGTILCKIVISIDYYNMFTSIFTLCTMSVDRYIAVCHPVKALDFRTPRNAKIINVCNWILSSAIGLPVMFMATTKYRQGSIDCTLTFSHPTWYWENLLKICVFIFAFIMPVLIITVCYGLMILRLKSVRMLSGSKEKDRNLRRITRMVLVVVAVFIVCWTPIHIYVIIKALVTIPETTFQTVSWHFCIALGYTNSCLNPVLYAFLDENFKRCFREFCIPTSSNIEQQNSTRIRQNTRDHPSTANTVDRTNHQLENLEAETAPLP
Sequence of rat Neonicotinoid receptor (NNR), Chrna7 (gene 25302) (Q05941 whole entry, looked up): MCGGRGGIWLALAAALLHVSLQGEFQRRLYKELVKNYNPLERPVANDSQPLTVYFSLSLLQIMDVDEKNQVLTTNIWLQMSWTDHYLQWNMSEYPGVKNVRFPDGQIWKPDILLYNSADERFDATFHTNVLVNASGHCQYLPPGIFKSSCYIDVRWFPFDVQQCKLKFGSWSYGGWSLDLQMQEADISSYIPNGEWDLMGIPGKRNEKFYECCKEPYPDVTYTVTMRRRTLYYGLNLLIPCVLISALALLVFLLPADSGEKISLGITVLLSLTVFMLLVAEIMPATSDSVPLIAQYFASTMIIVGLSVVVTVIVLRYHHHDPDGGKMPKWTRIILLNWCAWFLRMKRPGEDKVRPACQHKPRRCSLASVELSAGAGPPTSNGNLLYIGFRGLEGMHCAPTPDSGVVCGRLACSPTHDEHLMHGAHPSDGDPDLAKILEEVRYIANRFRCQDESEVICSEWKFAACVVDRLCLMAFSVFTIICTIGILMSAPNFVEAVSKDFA
Sequence of guinea pig Serotonin, 5-Hydroxytryptamine Receptor 4 (5HT4), HTR4 (gene 100135548) (O70528 whole entry, looked up): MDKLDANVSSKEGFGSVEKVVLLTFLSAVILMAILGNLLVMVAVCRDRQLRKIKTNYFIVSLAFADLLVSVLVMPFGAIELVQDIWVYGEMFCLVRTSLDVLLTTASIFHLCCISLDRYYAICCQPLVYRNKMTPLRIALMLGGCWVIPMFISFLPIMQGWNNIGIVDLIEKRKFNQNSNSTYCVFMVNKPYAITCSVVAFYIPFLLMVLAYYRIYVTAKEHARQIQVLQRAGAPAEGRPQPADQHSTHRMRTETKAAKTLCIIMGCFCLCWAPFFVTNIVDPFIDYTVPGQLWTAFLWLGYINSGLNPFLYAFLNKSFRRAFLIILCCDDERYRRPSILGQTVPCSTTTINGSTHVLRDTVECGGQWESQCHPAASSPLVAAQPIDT
Sequence of rat Vasopressin 1 Receptor (V1), Avpr1a (gene 25107) (P30560 whole entry, looked up): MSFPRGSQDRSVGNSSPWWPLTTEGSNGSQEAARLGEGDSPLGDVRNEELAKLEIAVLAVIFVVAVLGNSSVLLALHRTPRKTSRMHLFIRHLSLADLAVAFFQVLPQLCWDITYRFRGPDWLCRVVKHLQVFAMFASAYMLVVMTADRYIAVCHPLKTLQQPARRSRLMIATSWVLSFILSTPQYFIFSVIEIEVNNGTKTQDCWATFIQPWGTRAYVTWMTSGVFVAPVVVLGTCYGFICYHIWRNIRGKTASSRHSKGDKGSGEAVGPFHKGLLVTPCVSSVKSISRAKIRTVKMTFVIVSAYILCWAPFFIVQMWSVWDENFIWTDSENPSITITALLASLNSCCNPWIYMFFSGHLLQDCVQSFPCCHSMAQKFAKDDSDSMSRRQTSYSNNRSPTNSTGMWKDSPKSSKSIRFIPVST
Sequence of guinea pig Bradykinin Receptor B2 (BK2), BDKRB2 (gene 100135486) (O70526 whole entry, looked up): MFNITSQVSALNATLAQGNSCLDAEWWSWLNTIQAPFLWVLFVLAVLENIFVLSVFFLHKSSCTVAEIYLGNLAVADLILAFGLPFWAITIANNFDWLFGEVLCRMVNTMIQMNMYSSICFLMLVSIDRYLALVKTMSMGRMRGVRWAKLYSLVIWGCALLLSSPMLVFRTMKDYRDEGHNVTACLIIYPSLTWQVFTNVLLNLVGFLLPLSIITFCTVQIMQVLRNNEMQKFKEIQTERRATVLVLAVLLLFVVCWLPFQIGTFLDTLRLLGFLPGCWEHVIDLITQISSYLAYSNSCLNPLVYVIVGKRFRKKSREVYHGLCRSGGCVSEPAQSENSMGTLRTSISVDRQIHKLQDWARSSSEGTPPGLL
Sequence of Adra2b (gene 24174) (P19328 whole entry, looked up): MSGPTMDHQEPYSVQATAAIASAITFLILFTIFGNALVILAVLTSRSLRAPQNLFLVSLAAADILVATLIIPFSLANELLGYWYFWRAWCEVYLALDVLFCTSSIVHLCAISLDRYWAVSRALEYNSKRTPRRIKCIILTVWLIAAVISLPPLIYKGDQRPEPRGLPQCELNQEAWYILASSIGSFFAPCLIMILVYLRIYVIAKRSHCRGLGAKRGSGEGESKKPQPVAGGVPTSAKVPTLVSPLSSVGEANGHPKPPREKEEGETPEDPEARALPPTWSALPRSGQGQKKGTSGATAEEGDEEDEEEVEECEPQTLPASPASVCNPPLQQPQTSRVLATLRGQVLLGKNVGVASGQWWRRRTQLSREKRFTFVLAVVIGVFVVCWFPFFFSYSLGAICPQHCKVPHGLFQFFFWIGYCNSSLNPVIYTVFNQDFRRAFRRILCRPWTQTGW
Sequence of rat Adrenergic Receptor, Beta (Adrb), Non-selective Binding, Adrb1 (gene 24925) (P18090 whole entry, looked up): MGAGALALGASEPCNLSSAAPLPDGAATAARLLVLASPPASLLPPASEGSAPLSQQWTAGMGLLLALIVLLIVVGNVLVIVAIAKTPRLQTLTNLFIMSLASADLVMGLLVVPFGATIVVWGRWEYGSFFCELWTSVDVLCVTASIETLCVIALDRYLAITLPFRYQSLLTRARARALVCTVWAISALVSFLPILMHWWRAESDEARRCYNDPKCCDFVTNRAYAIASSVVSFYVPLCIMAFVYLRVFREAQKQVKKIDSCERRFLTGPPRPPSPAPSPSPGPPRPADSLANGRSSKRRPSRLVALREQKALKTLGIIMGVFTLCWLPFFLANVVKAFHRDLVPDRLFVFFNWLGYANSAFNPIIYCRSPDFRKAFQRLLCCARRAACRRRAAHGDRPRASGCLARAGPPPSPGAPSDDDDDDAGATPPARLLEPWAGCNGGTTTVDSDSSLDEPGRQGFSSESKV

With `Cc1cc(O)c(C)c(C)c1O`, the compound was classed as inactive in assay [1].
Turning to `C=C(C)C(N)=O`, the call in assay [2] was inactive.
On to `C#C[C@]1(O)CC[C@H]2[C@@H]3CCc4cc(O)ccc4[C@H]3CC[C@@]21C`, for which the AC50 is 25 µM (active) and 6.05 µM (active) in assay [3]; 2.64 µM (active) in assay [4]; 25 µM (active) in assay [6]; 20.5 µM (active) in assay [7]. In addition, the call in [3], in assay [5] and in assay [8] was inactive.
As to `C=C1CC[C@H]2O[C@]2(C)CC[C@@H]2[C@@H]1CC2(C)C`, the AC50 in assay [1] is 15.6 µM (active).
For `CC/C(=C(\c1ccccc1)c1ccc(OCCN(C)C)cc1)c1ccccc1`, the outcome in assay [9], in assay [3], in assay [10], in assay [5], in assay [1] and in [6] was inactive. For the same compound, in assay [7], the compound was called inactive. In addition, the AC50 is 5.74 µM (active) in assay [11] and 1.56 µM (active) in [8].
In the case of `c1ccc2c(c1)-c1ccc3ccc4cccc5cc-2c1c3c45`, the AC50 in [3] is 3.45 µM (active).
For the compound `O=C(c1ccc(OCCN2CCCCC2)cc1)c1c(-c2ccc(O)cc2)sc2cc(O)ccc12`, the AC50 in assay [12] was 18.5 µM (active); in assay [9] it was 12.1 µM (active); in [13], 1.49 µM (active); in assay [3], 0.711 µM (active); in [4] it was 4.36 µM (active); in assay [14], 5.24 µM (active). Besides, the AC50 was 5.36 µM (active) in [15]; 5.62 µM (active) in assay [16]; 25 µM (active) in [17]; 10.7 µM (active) with Adra2b (gene 24174); 18.2 µM (active) in [19]; 1.96 µM (active) in assay [5]. Moreover, the AC50 was 3.64 µM (active) in [7] and 0.869 µM (active) in assay [8]. Moreover, the call in assay [10], in [18] and in assay [1] was inactive.

Values taken from PubChem BioAssay (EPA / NIEHS).
